The whole screen tested about 39,000 compounds, of which about 3,300 (8.5%) were called active. This is one part of a sample in which actives are shown more often than they occur.
Each compound was assayed on HepG2 (assay: cytotoxicity call (relative viability < 0.9)). Conditions: 10 µM.

SMILES	cytotoxicity call
CC(=O)OC1CC(OC(C)=O)C2(C)C(CC(=O)C3(C)C2CCC2(C)C(c4ccoc4)OC(=O)C4OC423)C1(C)C (configuration not stated)	inactive
CC(C)C[C@@H]1NC(=O)[C@@H]2C[C@H](C(=O)NCCCCCNC(=O)CS)[C@H](c3ccc(O)cc3)N2C1=O	inactive
Cc1noc(C)c1S(=O)(=O)Nc1ccc2c(c1)C(=O)N([C@H](C)CO)C[C@@H](C)[C@H](CN(C)Cc1ccc(C(F)(F)F)cc1)OCCCC[C@H](C)O2	active
C[C@@H]1CN([C@@H](C)CO)C(=O)Cc2cc(NC(=O)Nc3ccc(C(F)(F)F)cc3)ccc2O[C@@H]1CN(C)C(=O)Nc1ccc(C(F)(F)F)cc1	active
C[C@H](CO)N1C[C@H](C)[C@H](CN(C)Cc2ccc(C(=O)O)cc2)Oc2ccc(NS(=O)(=O)c3cn(C)cn3)cc2CC1=O	inactive
C[C@@H]1CCCCO[C@@H](CN(C)C(=O)C2CCCCC2)[C@@H](C)CN([C@@H](C)CO)C(=O)c2cc(NS(=O)(=O)c3ccc(F)cc3)ccc2O1	inactive
C[C@@H]1CN([C@H](C)CO)C(=O)c2cc(NC(=O)Cn3cnnn3)ccc2O[C@H]1CN(C)Cc1ccc(C(=O)O)cc1	inactive
COc1ccc(S(=O)(=O)Nc2ccc3c(c2)C(=O)N([C@H](C)CO)C[C@@H](C)[C@H](CN(C)C(=O)Nc2ccc(F)cc2)OCCCC[C@H](C)O3)cc1	inactive
COC(=O)c1c2oc(c1C(=O)OC)C(=O)N[C@@H](Cc1ccccc1)Cn1cc(nn1)[C@H](Cc1ccccc1)NC(=O)N[C@@H](CO)CC2	inactive
CC(C)NC(=O)N(C)C[C@@H]1Oc2ccc(NS(=O)(=O)c3ccc(Cl)cc3)cc2CC(=O)N([C@@H](C)CO)C[C@H]1C	inactive
C[C@@H]1CCCCO[C@@H](CN(C)S(=O)(=O)c2ccccc2)[C@H](C)CN([C@H](C)CO)C(=O)c2cc(NC(=O)Nc3ccc(C(F)(F)F)cc3)ccc2O1	inactive
O=S1(=O)C[C@H](NCCO)[C@@H](O)C1	inactive
C[C@@H]1CCCCO[C@H](CN(C)Cc2ccc(Cl)c(Cl)c2)[C@@H](C)CN([C@@H](C)CO)C(=O)c2cc(NS(=O)(=O)c3ccccc3)ccc2O1	active
CN(C)c1nc(SCC(N)=O)nc(N(C)C)n1	inactive
C[C@H]1CN([C@@H](C)CO)C(=O)Cc2cc(NC(=O)C3CC3)ccc2O[C@@H]1CN(C)S(=O)(=O)c1cccs1	inactive
CC#CCn1c(N2CCC[C@@H](N)C2)nc2c1c(=O)n(Cc1nc(C)c3ccccc3n1)c(=O)n2C	active
C[C@H]1CN([C@@H](C)CO)C(=O)Cc2cc(NC(=O)CCC(F)(F)F)ccc2O[C@@H]1CN(C)Cc1ccc(Oc2ccccc2)cc1	inactive
C[C@@H]1CCCCO[C@@H](CN(C)Cc2ccc(Cl)c(Cl)c2)[C@H](C)CN([C@@H](C)CO)C(=O)c2cc(NS(C)(=O)=O)ccc2O1	inactive
C[C@@H]1CN([C@H](C)CO)C(=O)c2cccc(NC(=O)Nc3ccc(C(F)(F)F)cc3)c2O[C@H]1CN(C)Cc1ccc(-c2ccccc2)cc1	inactive

SMILES	cytotoxicity call
C[C@@H]1CN([C@H](C)CO)C(=O)c2cccc(NC(=O)c3ccncc3)c2O[C@H]1CN(C)Cc1ccc2c(c1)OCO2	inactive
C[C@@H]1CN([C@@H](C)CO)C(=O)Cc2cc(NC(=O)CCC(F)(F)F)ccc2O[C@H]1CN(C)Cc1ccc(C(=O)Nc2ccccc2N)cc1	inactive
NCc1nnnn1-c1ccc(F)cc1	inactive
CCc1nc2c(OCC(=O)c3ccc(Cl)cc3Cl)cccn2c1N(C=O)Cc1ccc(OC)cc1	inactive
C[C@H](CO)N1C[C@H](C)[C@@H](CN(C)C(=O)Nc2ccnc(N3CCOCC3)c2)OCc2cnnn2CCCC1=O	inactive
C[C@H]1CCCCO[C@H](CN(C)C(=O)C2CCCCC2)[C@@H](C)CN([C@@H](C)CO)C(=O)c2cc(NC(=O)Nc3ccc4c(c3)OCO4)ccc2O1	inactive
C[C@@H]1CN([C@@H](C)CO)C(=O)c2cc(NC(=O)Nc3ccc(C(F)(F)F)cc3)ccc2O[C@@H](C)CCCCO[C@H]1CN(C)C	inactive
Cc1noc(C)c1S(=O)(=O)N(C)C[C@@H]1Oc2ccc(NC(=O)Cn3cnnn3)cc2CC(=O)N([C@@H](C)CO)C[C@@H]1C	inactive
COc1ccc(NC(=O)N(C)C[C@H]2Oc3ncc(C#C[C@H](C)O)cc3C(=O)N([C@@H](C)CO)C[C@H]2C)cc1	inactive
CCCCCCCCCCCCCCCCCCOC[C@H](COP(=O)(O)O[C@H]1[C@@H](O)[C@@H](O)[C@@H](O)C[C@@H]1OC)OC	inactive
C[C@@H]1CN([C@H](C)CO)C(=O)c2cc(NC(=O)CCC(F)(F)F)ccc2O[C@@H](C)CCCCO[C@@H]1CN(C)Cc1ccc(C(F)(F)F)cc1	inactive
C[C@H](CO)N1C[C@H](C)[C@H](CN(C)S(=O)(=O)c2ccc(F)cc2)Oc2cc(C#Cc3ccncc3)ccc2S1(=O)=O	active
COc1ccc(NC(=O)Nc2cccc3c2O[C@H](CN(C)Cc2ccc(Oc4ccccc4)cc2)[C@@H](C)CN([C@@H](C)CO)C3=O)cc1	inactive
COc1ccc(S(=O)(=O)Nc2ccc3c(c2)C(=O)N([C@H](C)CO)C[C@H](C)[C@H](CN(C)C(=O)C2CCCCC2)OCCCC[C@H](C)O3)cc1	active
C[C@H](CO)N1C[C@H](C)[C@@H](CN(C)Cc2cccc(C(=O)O)c2)Oc2ncc(C#CC(C)(C)O)cc2C1=O	inactive
COc1ccc(S(=O)(=O)Nc2ccc3c(c2)C(=O)N([C@H](C)CO)C[C@@H](C)[C@@H](CN(C)S(=O)(=O)c2ccc(C)cc2)O3)cc1	inactive
C[C@H]1CN([C@@H](C)CO)C(=O)c2cccc(NC(=O)Nc3ccccc3)c2O[C@@H]1CN(C)Cc1ccc(C(=O)Nc2ccccc2N)cc1	inactive
CNC[C@@H]1Oc2ccc(NC(=O)Cn3cnnn3)cc2C(=O)N([C@@H](C)CO)C[C@H]1C	inactive
